Measured values as given in PubChem BioAssay (EPA / NIEHS).
Calls of active or inactive are those of the source. The calls were made as follows: active = hit-call score of the fitted dose curve at least 0.9, where 1 is the maximum; inactive = score below 0.9.

Experiments:
[1] = APR_HepG2_CellCycleArrest_1hr: Apredica 1-hour HepG2 Assay for Cell Cycle Arrest (AID 2282666); conditions: high-content imaging, actives raise or lower the signal
In short: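 HepG2 cells exposed for 1 h to 0.39–200 uM compound (0.5% DMSO). Fixed, Hoechst-stained nuclei imaged by ArrayScan; DNA content quantified by Cell Cycle analysis; bidirectional fit against DMSO.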

[2] = APR_HepG2_CellLoss_1hr: Apredica 1-hour HepG2 Assay for Cell Loss (AID 2282668); conditions: high-content imaging;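 also: curves fitted both ways against DMSO so gain or loss of cells counts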
In short: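 HepG2 cells were treated for 1 h with compound at 0.39–200 uM, in duplicate, in 0.5% DMSO. After formaldehyde fixation, Hoechst 33342-stained nuclei were imaged on an ArrayScan to count cells. Data were fitted bidirectionally versus DMSO.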

[3] = APR_HepG2_MicrotubuleCSK_1hr: Apredica 1-hour HepG2 Assay for Microtubule CSK Stabilty (AID 2282669); conditions: HepG2 microtubule cytoskeleton imaging, actives raise or lower the signal
In short: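 HepG2 cells exposed 1 h to 0.39–200 uM compound (0.5% DMSO, duplicates), then formaldehyde-fixed, permeabilized and immunostained for alpha-tubulin with Hoechst nuclei. Imaged by ArrayScan high-content analysis; bidirectional fit versus DMSO.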

[4] = APR_HepG2_NuclearSize_1hr: Apredica 1-hour HepG2 Assay for Nuclear Size (AID 2282670); conditions: high-content imaging, actives raise or lower the signal
In short: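 HepG2 cells dosed 1 hr with 0.39–200 uM compound (0.5% DMSO), formaldehyde-fixed, Hoechst 33342-stained and imaged at 20x; nuclear diameter from nuclear stain, fitted bidirectionally against DMSO.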

[5] = APR_HepG2_p53Act_1hr: Apredica 1-hour HepG2 Assay for p53 Activation (AID 2282671); conditions: high-content imaging, actives raise or lower the signal
In short: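 HepG2 cells treated 1 h with compound at 0.39–200 uM (10 concentrations, duplicate) in 0.5% DMSO. Formaldehyde-fixed, permeabilised cells immunostained for p53 with Hoechst 33342; high-content imaging, bidirectional fit versus DMSO.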

[6] = APR_HepG2_MitoticArrest_1hr: Apredica 1-hour HepG2 Assay for Mitotic Arrest (AID 2282672); conditions: high-content imaging, actives raise or lower the signal
In short: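 HepG2 cells exposed 1 hr to compounds at 0.39–200 uM (0.5% v/v DMSO final), then fixed in 3.7% formaldehyde and immunostained for phospho-histone H3 with Hoechst 33342. Mitotic arrest scored by automated fluorescence imaging, fitted bidirectionally versus DMSO.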

[7] = APR_HepG2_P-H2AX_1hr: Apredica 1-hour HepG2 Assay for H2AX Phosphorylation (AID 2282673); conditions: high-content imaging, actives raise or lower the signal
In short: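 HepG2 dosed 1 hr at 0.39-200 uM (0.5% DMSO final), duplicate. Fixed in 3.7% formaldehyde, Triton permeabilized, immunostained for phospho-histone H2A.x (1:200) with Hoechst 33342; ArrayScan 20x imaging, bidirectional fit vs DMSO.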

[8] = APR_HepG2_MitoMass_1hr: Apredica 1-hour HepG2 Assay for Mitochondrial Mass (AID 2282674); conditions: high-content imaging, actives raise or lower the signal
In short: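 HepG2 cells dosed 1 hr with 0.39-200 uM compound (0.5% DMSO), duplicate wells. Mitochondria stained with 250 nM MitoTracker Red CMXRos for 30 min before formaldehyde fixation, imaged at 20x by ArrayScan; bidirectional fit versus DMSO.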

[9] = APR_HepG2_MitoMembPot_1hr: Apredica 1-hour HepG2 Assay for Mitochondrial Membrane Potential (AID 2282675); conditions: imaging, actives raise or lower the signal
In short: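 HepG2 cells dosed 1 hour with 0.39–200 uM compound in duplicate, 0.5% DMSO final. MitoTracker Red CMXRos (250 nM, 30 min) loaded before formaldehyde fixation; fluorescence quantified by high-content imaging, bidirectional fitting versus DMSO.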

[10] = APR_HepG2_StressKinase_1hr: Apredica 1-hour HepG2 Assay for Stress Kinase (AID 2282906); conditions: HepG2 stress kinase (phospho-c-Jun) imaging, actives raise or lower the signal
In short: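 HepG2 cells dosed 0.39-200 uM (0.5% DMSO) for 1 h, then formaldehyde-fixed. Stress kinase read by phospho-c-Jun immunofluorescence using high-content imaging; bidirectional fit vs DMSO.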

[11] = APR_HepG2_NuclearSize_24hr: Apredica 24-hour HepG2 Assay for Nuclear Size (AID 2282907); conditions: high-content imaging, actives raise or lower the signal
In short: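 Compounds in DMSO (final 0.5%) were added to human HepG2 hepatoma cells at ten concentrations up to 200 uM for 24 hr. Fixed nuclei were stained with Hoechst 33342, and nuclear diameter was quantified from automated images.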

[12] = APR_HepG2_CellLoss_24hr: Apredica 24-hour HepG2 Assay for Cell Loss (AID 2282908); conditions: high-content imaging;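 as to AC50: fit in both directions so a hit may be cell loss or gain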
In short: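 Cell number is quantified by fluorescence imaging of Hoechst 33342-stained nuclei following dosing at 0.39–200 uM in 0.5% DMSO. Curves are fitted in both directions from the DMSO baseline.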

[13] = APR_HepG2_MicrotubuleCSK_24hr: Apredica 24-hour HepG2 Assay for Microtubule CSK Stabilty (AID 2282909); conditions: HepG2 microtubule cytoskeleton imaging, actives raise or lower the signal
In short: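 Steps: dose HepG2 for 24 h (0.39–200 uM, 0.5% DMSO); fix 30 min in 3.7% formaldehyde at room temperature; permeabilize; stain alpha-tubulin 60 min; image microtubule cytoskeleton at 20x. Signal change fitted in both directions relative to DMSO.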

[14] = APR_HepG2_MitoticArrest_24hr: Apredica 24-hour HepG2 Assay for Mitotic Arrest (AID 2282910); conditions: high-content imaging, actives raise or lower the signal
In short: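 Compounds are dosed onto HepG2 cells across ten concentrations up to 200 uM for 24 hr. Cells are then fixed in 3.7% formaldehyde, permeabilised, and labelled for phospho-histone H3 and nuclei; images are scored by cell cycle analysis and fitted bidirectionally relative to DMSO.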

[15] = APR_HepG2_MitoMembPot_24hr: Apredica 24-hour HepG2 Assay for Mitochondrial Membrane Potential (AID 2282911); conditions: imaging, actives raise or lower the signal
In short: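 HepG2, 24 hr dosing, 10 concentrations 0.39–200 uM, 0.5% DMSO final. Live-cell MitoTracker Red CMXRos 250 nM 30 min, then 3.7% formaldehyde fix. HCS fluorescence imaging, 20x; bidirectional fit vs DMSO baseline.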

[16] = APR_HepG2_MitoMass_24hr: Apredica 24-hour HepG2 Assay for Mitochondrial Mass (AID 2282912); conditions: high-content imaging, actives raise or lower the signal
In short: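 The liver line HepG2 was dosed in duplicate across a 0.39–200 uM series, with final DMSO held at 0.5% v/v, and harvested at 24 hr. High-content imaging measured mitochondrial dye staining.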

[17] = APR_HepG2_p53Act_24hr: Apredica 24-hour HepG2 Assay for p53 Activation (AID 2282913); conditions: high-content imaging, actives raise or lower the signal;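 also: p53 protein immunofluorescence averaged per cell in HepG2 with Hoechst nuclei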
In short: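 Read-out: Cy5 immunofluorescence for p53 in fixed, permeabilized HepG2, imaged by HCS with Hoechst-defined nuclei. Dosing was 24 hr at 0.39–200 uM in 0.5% DMSO. Curves were fitted bidirectionally relative to DMSO.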

[18] = APR_HepG2_CellCycleArrest_72hr: Apredica 72-hour HepG2 Assay for Cell Cycle Arrest (AID 2282914); conditions: high-content imaging, actives raise or lower the signal
In short: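 HepG2, 72 hr exposure, 10-point 0.39–200 uM, duplicate, 0.5% DMSO final. Fix 3.7% formaldehyde 30 min RT, Triton X-100 0.5%, Hoechst 33342 2 ug/mL. ArrayScan 20x, six fields/well; DNA content per nucleus; bidirectional fit vs DMSO.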

[19] = APR_HepG2_CellLoss_72hr: Apredica 72-hour HepG2 Assay for Cell Loss (AID 2282915); conditions: high-content imaging
In short: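 Cell number comes from Hoechst 33342-labelled nuclei, imaged at 20x after 3.7% formaldehyde fixation. Dosing was 0.39–200 uM, ten concentrations in duplicate, 0.5% DMSO final, for 72 h. Bidirectional fit relative to DMSO baseline.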

[20] = APR_HepG2_CellCycleArrest_24hr: Apredica 24-hour HepG2 Assay for Cell Cycle Arrest (AID 2282905); conditions: imaging, actives raise or lower the signal;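 also: cell cycle arrest scored as ratio of 2N to 4N nuclear DNA content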
In short: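 Cell cycle arrest is scored from nuclear DNA content measured by high-content imaging of Hoechst 33342-stained HepG2 cells following 24-hour treatment at ten concentrations up to 200 uM, with DMSO as baseline.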

Measured: AC50

CCCSP(=O)(OCC)Oc1ccc(Br)cc1Cl (configuration not stated)
active: [12] 108 µM | [13] 113 µM | [19] 114 µM
inactive: [1] | [2] | [3] | [4] | [5] | [6] | [7] | [8] | [9] | [10] | [11] | [14] | [15] | [16] | [17] | [18]

Nc1nc(N)nc(NC2CC2)n1
inactive: [1] | [2] | [3] | [4] | [5] | [6] | [7] | [8] | [9] | [10] | [11] | [12] | [14] | [15] | [17] | [18] | [19]

C[N+]1(C)CCCCC1
inactive: [1] | [2] | [3] | [4] | [5] | [6] | [7] | [8] | [9] | [10] | [11] | [12] | [13] | [14] | [15] | [16] | [17] | [18] | [19]

O=c1ccc(=O)[nH][nH]1
inactive: [1] | [2] | [3] | [4] | [5] | [6] | [7] | [8] | [9] | [10] | [11] | [12] | [13] | [14] | [15] | [16] | [17] | [18] | [19]

CN(C)NC(=O)CCC(=O)O
inactive: [1] | [2] | [3] | [4] | [5] | [6] | [7] | [8] | [9] | [20] | [11] | [12] | [13] | [14] | [15] | [16] | [17] | [18] | [19]

CC1=NNC(=O)N(/N=C/c2cccnc2)C1
inactive: [1] | [2] | [3] | [4] | [5] | [6] | [7] | [8] | [9] | [11] | [12] | [14] | [15] | [17] | [18] | [19]

COP(=O)(NC(C)=O)SC (configuration not stated)
inactive: [1] | [2] | [3] | [4] | [5] | [6] | [7] | [8] | [9] | [11] | [12] | [14] | [15] | [17] | [18] | [19]

CNc1cnn(-c2cccc(C(F)(F)F)c2)c(=O)c1Cl
inactive: [1] | [2] | [3] | [4] | [5] | [6] | [7] | [8] | [9] | [11] | [12] | [14] | [15] | [16] | [17] | [18] | [19]

C#CC(C)(C)NC(=O)c1cc(Cl)cc(Cl)c1
active: [19] 69.1 µM
inactive: [1] | [2] | [3] | [4] | [5] | [6] | [7] | [8] | [9] | [10] | [11] | [12] | [14] | [15] | [17] | [18]

CSC1=N[C@@](C)(c2ccccc2)C(=O)N1Nc1ccccc1
inactive: [1] | [2] | [3] | [4] | [5] | [6] | [7] | [8] | [9] | [11] | [12] | [14] | [15] | [17] | [18]
active: [19] 12.2 µM

CCOP(=O)(SC(C)CC)N1CCSC1=O (configuration not stated)
inactive: [1] | [2] | [3] | [4] | [6] | [7] | [8] | [9] | [11] | [12] | [13] | [14] | [15] | [16] | [18] | [19]

COP(=O)(OC)OC(Br)C(Cl)(Cl)Br (configuration not stated)
inactive: [1] | [2] | [3] | [4] | [6] | [7] | [8] | [9] | [11] | [15] | [18]
active: [12] 45 µM | [13] 34.1 µM | [14] 34.2 µM | [19] 29.7 µM

CNC(=O)Oc1cccc2c1OC(C)(C)O2
inactive: [1] | [2] | [3] | [4] | [5] | [6] | [7] | [8] | [9] | [11] | [14] | [15] | [17] | [18]
active: [20] 127 µM | [12] 83.8 µM | [19] 86.6 µM

N#CSCSC#N
active: [12] 13.6 µM
inactive: [1] | [2] | [3] | [4] | [5] | [6] | [7] | [8] | [9] | [10] | [11] | [14] | [15] | [17] | [18] | [19]

CCOP(=S)(OCC)Oc1cc(C)nc(C(C)C)n1
inactive: [1] | [2] | [3] | [4] | [5] | [6] | [7] | [8] | [9] | [10] | [11] | [12] | [14] | [15] | [17] | [18] | [19]
